Laboratory results taken from PubChem BioAssay AID1440 (NMMLSC, 2008).
Hit rate of the full screen: of about 220,000 compounds, fewer than 10 were called active. About 92% were inconclusive and are not listed. No rule for the calls is given here. These entries were drawn from the full list.

Target: Guanine nucleotide-binding protein G(o) subunit alpha (Homo sapiens) + Regulator of G-protein signaling 19 (Homo sapiens) (UniProt P09471+P49795)
Assay: regulators of RGS19 binding to Galphao, biochemical, multiplexed bead flow cytometry (AID 1440);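 also: fluorescent Galpha o activated by aluminum fluoride binding bead-coupled RGS19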
Settings: at 10 µM

Sequence of Guanine nucleotide-binding protein G(o) subunit alpha (Homo sapiens) + Regulator of G-protein signaling 19 (Homo sapiens) (P09471 whole entry, looked up): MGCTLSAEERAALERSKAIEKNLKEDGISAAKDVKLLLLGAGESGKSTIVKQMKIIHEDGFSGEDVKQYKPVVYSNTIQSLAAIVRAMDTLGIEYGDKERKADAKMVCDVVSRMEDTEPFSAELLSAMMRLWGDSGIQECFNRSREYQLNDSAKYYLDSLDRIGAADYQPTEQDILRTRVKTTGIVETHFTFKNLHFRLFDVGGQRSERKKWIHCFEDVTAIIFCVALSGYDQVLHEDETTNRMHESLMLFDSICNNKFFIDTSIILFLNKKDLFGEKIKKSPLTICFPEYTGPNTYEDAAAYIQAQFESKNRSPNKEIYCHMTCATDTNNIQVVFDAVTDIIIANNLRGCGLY
Sequence of Guanine nucleotide-binding protein G(o) subunit alpha (Homo sapiens) + Regulator of G-protein signaling 19 (Homo sapiens) (P49795 whole entry, looked up): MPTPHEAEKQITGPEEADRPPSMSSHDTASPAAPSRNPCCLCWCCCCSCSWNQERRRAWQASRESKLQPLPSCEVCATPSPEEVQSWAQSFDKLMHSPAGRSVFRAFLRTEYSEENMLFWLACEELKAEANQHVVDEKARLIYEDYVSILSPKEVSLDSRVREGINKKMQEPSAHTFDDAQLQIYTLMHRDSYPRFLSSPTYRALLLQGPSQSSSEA

Point of comparison: `CCC(=O)N1CCc2cc(S(=O)(=O)NC(Cc3ccccc3)C(=O)Nc3nccs3)ccc21` (configuration not stated), binding response (% of control) -46.3%. Against it:
- O=C(c1ccccc1)N1CCCCCC1 — higher, 58.2%
- O=C(NC1CCCC1)C1CCC(CNS(=O)(=O)c2cccs2)CC1 (configuration not stated) — higher, 88.8%
- CCOC(=O)c1ccc(N2CN=C3SCC(=O)N3C2)cc1 — higher, 94.6%
- COc1ccc(-c2[nH]nc3c2C(c2ccsc2)C(C#N)=C(N)O3)cc1 (configuration not stated) — higher, 80.2%
- COc1ccccc1NC(=O)CSc1nnc(C2CCCCC2)n1C — higher, 50.3%
- CC/C(Cc1ccccc1)=N/NC(=O)c1cccc(Br)c1 — higher, 130%
- COC(=O)c1c(CSc2cccc(C)c2)noc1C(=O)NCc1ccco1 — higher, 102%
- CC(C)COCC1CC2(CC(C)C(=O)CC2=O)C(=O)O1 (configuration not stated) — higher, 56.6%
- CCc1nnc(NC(=O)COC(=O)CN2C(=O)c3ccccc3C2=O)s1 — higher, 62.2%
- COCCn1c(SCC(=O)c2ccc3c(c2)OCCO3)nnc1C(C)C — higher, 59.5%
- Cc1onc(-c2c(Cl)cccc2Cl)c1C(=O)Nn1cnnc1 — higher, 102%
- CCc1ncc(C(=O)c2ccc(OC)cc2)n1C — higher, 108%
- O=C(CN1CCCCCC1=O)OCc1ncc(-c2ccccc2)o1 — higher, 96.5%
- O=C1Nc2ccccc2/C1=C\c1cccn1-c1ccc(OC(F)(F)F)cc1 — higher, 63.3%
- Cc1ccc(C(=O)CSc2nc(N)cc(=O)[nH]2)cc1 — higher, 64.8%
- C/C(=N\NC(=O)CSc1nc2nc(C)cc(C)n2n1)c1ccccc1 — higher, 96.1%
- O=C(NCCCCC(NC(=O)c1ccc([N+](=O)[O-])cc1)C(=O)O)c1ccc([N+](=O)[O-])cc1 (configuration not stated) — higher, 95.5%
- CCOC(=O)Cn1nc(/C=C/c2ccc(C)cc2)ccc1=O — higher, -18.6%
- COC(=O)c1sccc1-c1ccc(C(=O)Nc2ccccc2)o1 — higher, 122%
- Cc1ccc(-c2cc(C(=O)OCC(=O)Nc3cc(C)on3)c3ccccc3n2)c(C)c1 — higher, 81.7%
- O=C(CSc1nc2ccccc2c(=O)n1CC1CCCO1)NCC1CCCO1 (configuration not stated) — higher, 94.2%
- COC(=O)C(NC(=O)Nc1ccccc1OC)C(C)C (configuration not stated) — higher, 93.4%
- CCOC(=O)C1=C(C)NC2=C(C(=O)c3ccccc32)C1c1cccnc1 (configuration not stated) — higher, 104%
- CC(=O)Nc1ccc(OCC=C(Cl)Cl)cc1 — higher, 82.1%
- O=C(NCc1ccccc1)c1ccccc1OCC(=O)N1CCCCC1 — higher, 38.1%
- NC(=S)N/N=C1\CCSc2ccc(Cl)cc21 — higher, 69%
- Cc1ccc(S(=O)(=O)c2c(N)n(Cc3ccco3)c3nc4ccccc4nc23)cc1C — higher, 92.1%
- Cc1ccc(C(=O)NNC(=O)C2CCN(Cc3ccccc3)CC2)cc1 — higher, 96.2%
- CC1(C)C2CCC1(CS(=O)(=O)NCc1ccc(C(=O)O)cc1)C(=O)C2 (configuration not stated) — higher, 107%
- C[C@H](NS(=O)(=O)c1ccccc1F)C(=O)OCC(=O)N1CCc2ccccc21 — higher, 106%
- CC(=O)c1cc2c(cc1NS(=O)(=O)c1ccccc1)OCO2 — higher, 94.9%
- Clc1ccc(Cc2noc(CN3CCN(c4ccccc4)CC3)n2)c(Cl)c1 — higher, -14.4%
- CC1(C)Cc2c(c(N3CCOCC3)nc3snc(N)c23)CO1 — higher, 20.9%
- O=S1(=O)C=CC(N2CCOCC2)C1 (configuration not stated) — higher, 162%
- CCC(=O)NCCc1cc2cc(C)c(C)cc2[nH]c1=O — higher, 96.3%
- Cc1noc(C)c1C(=O)Nc1cccnc1 — higher, 77.2%
- Cc1ccc(S(=O)(=O)N2CCSC2)cc1C — higher, 113%
- COC(=O)Cc1c(C)nc2nc(-c3ccc(Cl)cc3)[nH]n2c1=O — higher, 112%
- CC(C)(C#N)NC(=O)c1ccco1 — higher, 87.8%
- Cc1cc2cc(CN(Cc3ccco3)C(=O)NCc3ccccc3)c(=O)[nH]c2cc1C — higher, 98.1%
- COc1ccc(-c2nc(-c3ccccc3)nc(N3CCN(C)CC3)c2C#N)cc1 — higher, 114%
- O=S1(=O)CCN2C(Cc3ccc(SC(F)F)cc3)=CSC2=N1 — higher, 121%
- Cc1ccc(Cl)c(NC(=O)COC(=O)c2ccccc2C(=O)c2ccc(Cl)c([N+](=O)[O-])c2)c1Cl — higher, 115%
- CCCCN1c2ccccc2N(CCCO)c2cc(C)nnc21 — higher, 99%
- O=C(NCC(c1cccnc1)N1CCN(c2ccc(F)cc2)CC1)C1CCCCC1 (configuration not stated) — higher, 104%
- CC12CC(c3ccccc3O1)N(C(=O)c1ccco1)C(=O)N2c1ccccc1 (configuration not stated) — higher, 95.1%
- Cn1cnnc1SCC(=O)N1N=C2/C(=C/c3ccco3)CCCC2C1c1ccco1 (configuration not stated) — higher, 61.5%
- CC(NS(=O)(=O)c1cccc(Cl)c1)C(=O)Nc1ccc(-c2nc3ccccc3s2)cc1 (configuration not stated) — higher, 115%
- Cc1nn(Cc2ccc(Cl)cc2)c(C)c1N — higher, 8.58%
- CC(C)SCCCCOc1ccc2ccccc2c1 — higher, 88.9%
- CCOC(=O)c1nnn(-c2nc(N3CCCC3)nc(N3CCCC3)n2)c1-c1ccccc1 — higher, 112%
- CN(C)S(=O)(=O)c1ccc(C(=O)Nc2nnc(SCc3ccccc3)s2)cc1 — higher, -32.2%
- Cc1cc(C)n(C2CCCCC2OC(=O)c2ccccc2)n1 (configuration not stated) — higher, 110%
- CC1CN(S(=O)(=O)c2cccc(-c3cn4ccccc4n3)c2)CC(C)O1 (configuration not stated) — higher, 105%
- O=C(CSc1nnc(COc2ccc(Cl)cc2)o1)N1c2ccccc2CCc2ccccc21 — higher, 98.2%
- COc1ccc(Cc2nc3ccc(S(N)(=O)=O)cc3[nH]2)cc1OC — higher, 56.5%
- COc1ccc(C(=O)CN(C(=O)c2ccc(Cl)cc2)N2C(=O)C3CCCCC3C2=O)cc1 (configuration not stated) — higher, 103%
- Cc1c(NC(=O)CSc2nc3c(cnn3-c3ccccc3)c(=O)[nH]2)c(=O)n(-c2ccccc2)n1C — higher, 125%
- CC(C)CC1=C/C(=C/c2ccc(-c3ccccc3)o2)C(=O)O1 — higher, 71.1%
- Cc1ccc(Cl)c(OCCN2CCCC(C)C2)c1 (configuration not stated) — higher, 118%
- Cc1cc(=O)n2[nH]c(SCc3ccccc3)nc2n1 — higher, 102%
- O=C(c1ccccc1F)N1CCN(c2ccccc2)CC1 — higher, 64.3%
- Cn1cc(CN(CCCN2CCOCC2)C(=S)Nc2cccc(Cl)c2)c2ccccc21 — higher, -17%
- COC(=O)c1cc(OC)c(OC)cc1NC(=S)N1CCCC(CO)C1 (configuration not stated) — higher, 98.1%
- Cc1ccc(NC(=O)N(Cc2ccco2)Cc2cc3cc(C)cc(C)c3nc2Cl)cc1 — higher, 92.8%
- CCOc1ccc(-c2nnc(N)o2)cc1 — higher, 71.8%
- CC(=O)Nc1ccc(NC(=O)Oc2ccccc2)cc1 — higher, 99.1%
- CCOC(=O)c1c(C)n(-c2ccc(OC)cc2)c2c(C/C(C)=N/O)c(Br)c(OC)c(O)c12 — higher, 120%
- COc1cccc(C2=CC(c3ccc(OC)c(OC)c3OC)n3nnnc3N2)c1 (configuration not stated) — higher, 102%
- O=Nc1c(O)n(Cc2ccc(Cl)c(Cl)c2)c2ccccc12 — higher, 70.4%
- CCOC(=O)c1nnc(-c2cccs2)nc1NC(C)C — higher, 220%
- CCOC(=O)c1nnn(-c2nc(OC)nc(N3CCCCC3)n2)c1-c1ccccc1 — higher, 69.6%
- O=C(c1cnccn1)N(Cc1cccs1)C1(C(=O)NC2CCCCC2)CCCCC1 — lower, -941%
- COc1ccc(Br)cc1-c1noc(-c2ccncc2)n1 — higher, 92.5%
- Cc1ccc(C(=O)NC(=S)N2CCN(C)CC2)cc1 — higher, 97.8%
- CC(=O)c1nc2ccccc2n1S(=O)(=O)c1ccc(C)cc1 — higher, 97.2%
- Clc1ccc(/C=N/N2CCN(Cc3ccccc3Cl)CC2)cc1 — higher, 100%
- COc1ccc(N2CCN(C(=O)CSc3nnnn3-c3ccc4c(c3)OCCO4)CC2)cc1 — higher, 94.7%
- COc1ccc(N(C(=O)Cn2nnc3ccccc32)C(C(=O)NCc2ccco2)c2cccnc2)cc1 (configuration not stated) — higher, 110%
- CC(C)(C)OC(=O)N1CCOCCOCCNCCOCCOCC1 — higher, 98.6%
- CN=C(Nc1cc(C)nn1-c1ccccc1)c1ccccc1 — higher, 113%
- COCCCNC(=O)c1ccc(NS(C)(=O)=O)cc1 — higher, 96.8%
- Cc1ccc(CNCC2CCCO2)o1 (configuration not stated) — higher, 96.8%
- COc1ccc2c(c1)c(C(=O)CNc1nc(C)cs1)c(C)n2C — higher, 44.3%
- FC(F)Oc1ccc(-c2c[n+]3c(n2-c2ccccc2)CCCCC3)cc1 — higher, 256%
- Cc1nn(Cc2ccc(F)cc2)c(C)c1NC(=O)c1cnn2cccnc12 — higher, 109%
- CC1=C(C(N)=O)C(c2cccc(OCc3ccccc3)c2)n2nnnc2N1 (configuration not stated) — higher, 91.9%
- Cc1ccc(Cl)cc1N(Cc1ccc(C(=O)NCc2cccnc2)cc1)S(=O)(=O)c1ccccc1 — higher, 98.3%
- CCCCCOc1ccc(NC(=O)CCCC(=O)O)cc1 — higher, 81.9%
- C#CCn1cnc2c(cnn2-c2ccc(C)c(C)c2)c1=O — higher, 106%
- COc1ccc(C(=O)CSc2nc3ncccc3[nH]2)cc1OC — higher, 52.5%
- CCn1cc(C(=O)NCC2CCCO2)c2cc(OC)c(OC)cc2c1=O (configuration not stated) — higher, 103%
- Cc1cc(C)nc(SCC(=O)N2CCC(C(N)=O)CC2)n1 — higher, 105%
- O=c1[nH]c2cc3c(cc2cc1CN(Cc1ccc2c(c1)OCO2)Cc1nnnn1CC1CCCO1)OCO3 (configuration not stated) — higher, 90.7%
- Cc1ccc(/C=C2\CCCC3=C2NC(=S)NC3c2ccc(C)cc2)cc1 (configuration not stated) — higher, 203%
- C=CCn1c2ccccc2c2nnc(SCN3C(=O)c4ccccc4C3=O)nc21 — higher, 77.7%
- CCCC(C)NC(=O)Cc1ccccc1[N+](=O)[O-] (configuration not stated) — higher, 110%
- O=C(CN1CCSCC1)N1CCc2[nH]c3ccc(Br)cc3c2C1 — higher, 66.9%
- CCc1ccc(OCC(=O)Nc2cc(S(=O)(=O)CC)ccc2O)cc1 — higher, 89.9%
- Cc1ccc(NC(CC(=O)c2ccccc2)c2ccc(F)cc2)cc1 (configuration not stated) — higher, 100%
- O=C1COc2ccc(C(=O)NCc3ccc4c(c3)OCO4)cc2N1 — higher, 104%
- CC(NC(=O)C(=O)NN=C1CCCCCCCCCCC1)c1ccccc1 (configuration not stated) — higher, 101%
- COc1ccc(-c2nn[nH]n2)cc1OC — higher, 116%
- O=C(CN1CCOCC1)Nc1ncc(Cc2ccccc2Cl)s1 — higher, 108%
- Clc1ccc(-c2nn3c(C4COc5ccccc5O4)nnc3s2)cc1 (configuration not stated) — higher, 17.6%
- C/C(CC(=O)Nc1cccc(Cl)c1C)=N\NC(=O)C(=O)NCC(C)C — higher, 105%
- COC(=O)CNC(=O)COC(=O)c1ccc(OC)c([N+](=O)[O-])c1 — higher, 98.3%
- CCN1CCN(C(c2cccs2)C(C)NC(=O)c2c(F)cccc2F)CC1 (configuration not stated) — higher, 114%
- BrC(/C=C\c1ccccc1)=N/Nc1nc(N2CCOCC2)nc(N2CCOCC2)n1 — higher, 98.4%
- O=C(c1ccccc1NS(=O)(=O)c1ccc(Br)s1)N1CCCC1 — higher, 102%
- Cc1cc(C)c(C#N)c(SCC(=O)N2CCCCC2)n1 — higher, 91.6%
